Measured values from PubChem BioAssay (NCI).
Compounds without any hit were thinned out: in the full panel of roughly 83,000, 20% have a hit.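 In brief: 96-well plates, 48 h treatment, single concentration, percent growth endpoint.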 Calls of active or inactive are those of the source. How the source made its calls: active means growth percent below 10; inactive means the rest.

The molecules below were run on MDA-MB-468 breast (assay: NCI-60 one-dose screen, 48 h (100 = growth as untreated, 0 = no growth, -100 = all killed)). Conditions: 10 µM unless noted.
For `COc1ccc(-c2c(N)n[nH]c2-c2cc(OC)c3c(c2)OCCO3)cc1`, the growth was 71.7% (inactive). In the case of `CC1=CCC(OC(=O)C(C)(C)CCC(O)(C(=O)OC2(C(C)C)CCC3(C)OC3C2)C(C)C)(C(C)C)CC1` (stereo not given), the growth is reported as -64.4% (active). `Clc1ccc(N2CCN(CCCN3CCN(c4cccc(Cl)c4)CC3)CC2)cc1` was tested, and the growth was 23.5% (inactive). With `CN(C)CCCOc1c2ccc(Cl)cc2nc2c1oc1ccc(Cl)cc12` the growth was -48% (active). For `Clc1ccc2nc3nc4ccc[nH]c4cc3c2c1`, the growth was -31.5% (active). With `COC(=O)c1nc(N)nc(C(=O)OC)c1C(=O)c1cccc2ccccc12` the growth was 97.6% (inactive). In the case of `CC(=O)c1ccc(C)c(N)c1`, the growth is reported as 104% (inactive). `CC(=O)c1ccc(NC(=O)CSc2nnc(-c3cc(-c4ccc(C)cc4)nc4ccccc34)o2)cc1` was tested, and the growth was 95.4% (inactive). For `CNC(=O)c1[nH]cc(-c2ccc(OC)cc2)c1-c1cc(OC)c2c(c1OC)OCO2`, the growth was 97.7% (inactive). In the case of `O=C1NC(=O)C(=Cc2cn(Cc3ccccn3)c3ccccc23)C(=O)N1`, the growth is reported as -51.2% (active). `C=C(CN1CC=CCC1)[C@@H]1CC[C@]2(CO)CC[C@]3(C)[C@H](CC[C@@H]4[C@@]5(C)CC[C@H](O)C(C)(C)[C@@H]5CC[C@]43C)[C@@H]12` was tested, and the growth was 89.2% (inactive). `CCN1CCN(C(=O)[C@]23CC[C@@H](C)[C@H](C)[C@@H]2C2=CC[C@@H]4[C@@]5(C)CCC(=O)C(C)(C)[C@@H]5CC[C@@]4(C)[C@]2(C)CC3)CC1` was tested, and the growth was -7.11% (active). `CC(=O)c1cc(C)c(OC(=O)c2ccccc2)c(C)c1` was tested, and the growth was 94% (inactive). In the case of `Cn1cnc2c(F)c(Nc3ccc(Br)cc3Cl)c(C(=O)NOCCO)cc21`, the growth is reported as 92.5% (inactive). With `Cc1ncc(C(=O)Nc2ccc(CN3CCN(C)CC3)c(C(F)(F)F)c2)cc1C#Cc1c(N)ncc2ccc(F)cc12` the growth was 48.2% (inactive). In the case of `O=C1c2ccccc2C(=O)c2c1ccc(C(Br)Br)c2Cl`, the growth is reported as -12.6% (active). In the case of `O=C(NCCCCNC(=O)OCc1ccc2c(Cl)cc(Cl)c(O)c2n1)OCc1ccc2c(Cl)cc(Cl)c(O)c2n1`, the growth is reported as -5.78% (active). For `Cc1c(Cc2ccccc2)c(=O)oc2c(C)c(OCC(=O)n3nc(C#N)cc3N)ccc12`, the growth was 114% (inactive). `COC(=O)c1c(C)c2n(c1C)C(=O)C(c1ccccc1)=C2` was tested, and the growth was 39.1% (inactive). `CCn1c(-c2cc3c([nH]c4ccccc43)c(-c3cccc(O)c3)n2)n[nH]c1=S` was tested, and the growth was 16.1% (inactive). In the case of `N#C/C(=C\c1ccc2ccccc2c1)c1cc2ccccc2[nH]1`, the growth is reported as 30.5% (inactive). For `CCn1cc(CNc2ccc(C(=O)Nc3cc4cc(OC)c(OC)cc4c(C)n3)cc2)cn1`, the growth was 41.8% (inactive). For `CCCNc1nc2ccccc2c2c(=O)c3cccc(Cl)c3sc12`, the growth was 36.2% (inactive). In the case of `Cc1cc(N2CCN(C)CC2)nc(N(CCNc2ccnc3cc(Cl)ccc23)Cc2ccco2)n1`, the growth is reported as 37.5% (inactive). For `Cc1ccc2nc(-[n+]3cc4ccccc4cc3C)ccc2c1`, the growth was -14.5% (active). `COc1cc(/C=C/C(=O)c2ccc(C(F)(F)F)cc2)ccc1Oc1nc(NCCO)nc(N2CCOCC2)n1` was tested, and the growth was 85.6% (inactive). In the case of `CC(Nc1c(C#N)cnc2ccc(-c3cnc(N)nc3)cc12)c1ccccc1` (stereo not given), the growth is reported as -9.18% (active). For `CCN1CC(CCN2CCOCC2)C(C(c2ccccc2)c2ccccc2)C1=O` (stereo not given), the growth was 102% (inactive). With `CNC(=O)c1cc(Oc2cccc3nc(Nc4ccc(Cl)c(F)c4)ccc23)ccn1` the growth was 51.3% (inactive). For `CCOc1ccc(-n2nc(C(=O)NCc3ccccc3OC)nc2-c2cc(OC)c(OC)c(OC)c2)cc1`, the growth was 72.4% (inactive). For `CC(=O)C1Cc2ccccc2C1=O` (stereo not given), the growth was 105% (inactive). In the case of `O=C(/C=C/c1ccccc1)c1cccc2ccccc12`, the growth is reported as -2.6% (active). For `CS(=O)(=O)Nc1cc(-c2ccc3ncc(C#N)c(Nc4cccc(Cl)c4F)c3c2)cnc1Cl`, the growth was -45.3% (active). In the case of `C=C1C(=O)O[C@@H]2C3C(=C(C)CC[C@@H]12)CC1O[C@]13C` (stereo not given in full), the growth is reported as 19.3% [6.75 µM] (inactive). In the case of `c1coc([C@@H]2C[C@@H]3Cc4ccc5ccccc5c4N2O3)c1`, the growth is reported as 89.7% (inactive). In the case of `O=C(CNc1c(Cl)cccc1Cl)Nc1ccc(-c2nc3ccccc3s2)cc1`, the growth is reported as -7.4% (active). With `N#Cc1c(N)nc2c(nnn2-c2cccc(C(F)(F)F)c2)c1N` the growth was 76.4% (inactive). With `O=CN1N=C(c2ccc(Cl)cc2)CC1c1cccc(Nc2ccnc3cc(Cl)ccc23)c1` (stereo not given) the growth was -0.854% (active). For `O=C(N/N=C/c1ccc(OC(F)F)c(OC2CCCC2)c1)c1cnn2c1NC(c1ccccc1)C2` (stereo not given), the growth was 84% (inactive). With `CN1CCN(Cc2ccc(NC(=O)c3cncc(C#Cc4cnc5ccc(OC6CCOCC6)nn45)c3)cc2C(F)(F)F)CC1` the growth was -62.5% (active).
